# The whole screen tested about 24,000 compounds, of which about 65 (0.3%) were called active. This is one part of a sample in which actives are shown more often than they occur.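 How the source made its calls: active means share of bacteria positive for the green fluorescent reporter and its mean brightness both inhibited by 50% or more; inactive means the rest, inconclusive results apart.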
# Assay: S. aureus quorum sensing inhibitors, primary screen, RNAIII-GFP reporter, flow cytometry (AID 527);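 further: 0% = AIP-stimulated control and 100% = unstimulated bacteria without AIP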
# Settings: S. aureus RN6390 RNAIII-GFP reporter, AIP-induced, flow cytometry 3 h, at 2 µM, stronger effect = higher value
# [1] = measured here: inhibition of GFP MFI
Structure (SMILES),inhibition,inhibition [1] [%]
COc1cc2[nH]c(=S)n(CCN3CCCCC3C)c(=O)c2cc1OC (stereo unspecified),2.3% (inactive),17.7
Cc1cccc(C(=O)OCC(=O)Nc2sc3c(c2C#N)CCC3)c1,0% (inactive),-2
Cc1cccc(C)c1NC(=O)N1CC=C(n2c(=O)[nH]c3ccccc32)CC1,8.3% (inactive),17.1
COC(=O)Nc1ccc(S(=O)(=O)N(C)CC(F)(F)C(F)F)cc1,-3.8% (inactive),-5.8
CCOc1ccc(NC(=O)CC2NCCNC2=O)cc1 (stereo unspecified),0.5% (inactive),16.7
O=C(CN1CCN(S(=O)(=O)c2ccc(F)cc2)CC1)Nc1ccccc1F,11.5% (inactive),16.5
COc1cccc(OCC(O)CN2CCN(CCO)CC2)c1 (stereo unspecified),-2% (inactive),-8.9
CC1CCCCC1NC(=O)CCS(=O)(=O)c1cccc2nonc12 (stereo unspecified),4% (inactive),22.1
COC(=O)c1cc(C(=O)OC)cc(N2C(=O)CC(N3CCN(c4ccccc4)CC3)C2=O)c1 (stereo unspecified),5.6% (inactive),38.5
CCN(CC)C(=O)CCC(=O)Nc1ccc(C(=O)OC)cc1,0.7% (inactive),0
CCOC(=O)N1CCN(CC(=O)c2c(C)[nH]c3ccccc23)CC1,-0.6% (inactive),7.3
Cc1c(NC(=O)C(C)OC(=O)c2cc3c4ccccc4n(C)c3s2)c(=O)n(-c2ccccc2)n1C (stereo unspecified),0.6% (inactive),3.3
COc1cccc(CN2C(=O)CCC2(C)C(=O)NC2CCCCCC2)c1 (stereo unspecified),-1.4% (inactive),-12.5
CCOc1ccc(/C(O)=C2/C(=O)C(=O)N(Cc3cccnc3)C2c2ccc(N(C)C)cc2)c(C)c1 (stereo unspecified),-1.8% (inactive),-3.1
CCc1nnc(NC(=O)c2ccc(S(=O)(=O)NC3CCCCC3)cc2)s1,0.3% (inactive),4.5
O=C(CSc1nc2ccccc2o1)N1CCN(c2ccc(Cl)cc2)CC1,0.5% (inactive),5.2
CCCS(=O)(=O)N1CCCC(C(=O)N2CCN(c3ccccc3)CC2)C1 (stereo unspecified),-1% (inactive),-6.2
COc1ccc(N2CCN(CCNC(=O)CCN3C(=O)COc4ccccc43)CC2)cc1,-0.3% (inactive),5.4
CCOCCCN1C(=O)CN(C2CCCCC2)C(=O)C1c1ccc(OCC)c(OC)c1 (stereo unspecified),0.8% (inactive),4.3
COc1ccc(-n2ncc3c(N4CCCc5ccccc54)ncnc32)cc1,-3.1% (inactive),-2.2
CS(=O)(=O)NCc1ccc(C(=O)NCc2ccccc2)cc1,-0.2% (inactive),-1.2
Cc1nc2ccc(S(=O)(=O)NC(C(=O)N3CCCCCC3)C(C)C)cc2s1 (stereo unspecified),0.8% (inactive),-1
COC(=O)CN(c1nc(C)c(Cl)c(OC)n1)S(=O)(=O)c1ccc(C)cc1,-3.6% (inactive),-2.5
Cc1cccc(N2CCN(C(=O)C3CCN(S(=O)(=O)c4cnc[nH]4)CC3)CC2)c1C,-9.8% (inactive),-17
CCS(=O)(=O)N1CCCC(C(=O)NCCCN(C)Cc2ccccc2)C1 (stereo unspecified),-4.7% (inactive),-9.5
CCOC(=O)CSc1nnc(CNC(=O)c2cccs2)n1-c1cc(OC)ccc1OC,1.2% (inactive),29.5
O=C(CN1CCOCC1)N1CCCc2c1c(=O)oc1ccc(OCc3ccccc3)cc21,7.9% (inactive),27.4

Structure (SMILES),inhibition,inhibition [1] [%]
CC(C)OCCCNC(=O)CNC(=O)c1cccs1,-1.5% (inactive),-15.3
CCOC(=O)c1cn(CC(=O)Nc2ccc(C(C)C)cc2)nn1,2.3% (inactive),13.3
Cc1onc(-c2ccccc2)c1C(=O)N1CCOCC1,0% (inactive),3.7
CCOc1ccc(-c2nnn(CC(=O)N3CCN(c4ccc(F)cc4)CC3)n2)cc1OCC,0.7% (inactive),1.3
O=C(Nc1nccs1)C1CCCN1S(=O)(=O)c1cccc2cccnc12 (stereo unspecified),10.8% (inactive),6.8
COC(=O)c1ccc2c(=O)n(CC3CCCO3)c(=S)[nH]c2c1 (stereo unspecified),-2.1% (inactive),1.7
CSc1cccc(NC(=O)C2CCCN2S(=O)(=O)c2ccc3c(c2)CCC(=O)N3)c1 (stereo unspecified),8.9% (inactive),21
CC(=O)c1cccc(S(=O)(=O)N2CCC(n3nnc4cc(F)ccc43)CC2)c1,-1.4% (inactive),-26.3
O=S1(=O)CC(NCc2ccccc2)C(Nc2ccc(Cl)cc2)C1 (stereo unspecified),-7% (inactive),-45.9
CCOc1ccc(C2C(C(=O)NC)=C(C)Nc3nc4ccccc4n32)cc1OC (stereo unspecified),2.9% (inactive),6.8
O=C(O)C1C2C=CC(C2)C1C(=O)N1CCN(CCO)CC1 (stereo unspecified),-0.3% (inactive),-23.2
CN(C)/C=C1\C=C(c2ccccc2)OC1=O,0.4% (inactive),1.9
Cc1ccc(C(c2sc3nc(C)nn3c2O)N2CCN(c3ccc(F)cc3)CC2)cc1 (stereo unspecified),1.8% (inactive),-4.2
COc1ccc(NC(=O)CCNC(=O)Cn2ccc3ccccc3c2=O)c(OC)c1,-1.1% (inactive),-13.6
Cc1cc(Cl)c(S(=O)(=O)Nc2ccc3c(c2)OCCO3)cc1OCC(N)=O,-0.7% (inactive),-17.3
CCOC(=O)N1CCN(C(=O)c2ccc3nc4cc(Cl)ccc4c(=O)n3c2)CC1,0.6% (inactive),4.6
COc1ccc(C2CC(c3ccc(C)cc3)Nc3ncnn32)cc1 (stereo unspecified),-0.4% (inactive),12.6
COc1cccc(N2CCN(C3CC(=O)N(c4ccc(Cl)cc4)C3=O)CC2)c1 (stereo unspecified),-2.7% (inactive),-50.4
O=C(CC(NCCN1CCOCC1)C(=O)O)Nc1cccc(Cl)c1 (stereo unspecified),-0.4% (inactive),7.8
O=C(C(Cc1ccccc1)n1cccc1)N1CCN(C2CCCCC2)CC1 (stereo unspecified),-0.8% (inactive),-1.7
Cn1c(C(=O)NCCN2CCc3ccccc3C2)cc2c(=O)[nH]c3ccccc3c21,-1.3% (inactive),-0.4
COCCCNC(=O)c1ccc2c(c1)ncn2-c1ccccc1OC,-3.4% (inactive),-5.1
COc1cccc(N2C(=O)C3CCCN3C2c2ccc(F)cc2)c1 (stereo unspecified),-4.7% (inactive),-8.4
CCCCN=C(N)/C(C(=O)OCC)=C(\O)c1ccc(OC)cc1,0.5% (inactive),11.9
CCCCN(CC)C(=O)CN(C)S(=O)(=O)c1cccc2nsnc12,-1.2% (inactive),-4.3
O=C(CSc1nnc(-c2c[nH]c3ccccc23)n1-c1ccc(F)cc1)NCc1ccco1,-0.1% (inactive),3.9
